Results: article PMC7862700, “An all-to-all approach to the identification of sequence-specific readers for epigenetic DNA modifications on cytosine”

What was measured:
Assay in all cases: DAPPL (digital affinity profiling via proximity ligation, sequencing); 10 mM Tris-HCl pH 7.5, 50 mM NaCl, 1 mM DTT, 4% glycerol, room temperature, 30 min; GST-TFs on glutathione beads, 16-mer random dsDNA library, 0.1% formaldehyde crosslink after washing; high values mean tight binding
FLI1 = biological target: T1, FLI1 (Homo sapiens, UniProt Q01543 1-452); settings: protein: recombinant; tags: N-terminal GST; dsDNA, one strand shown
T1 sequence: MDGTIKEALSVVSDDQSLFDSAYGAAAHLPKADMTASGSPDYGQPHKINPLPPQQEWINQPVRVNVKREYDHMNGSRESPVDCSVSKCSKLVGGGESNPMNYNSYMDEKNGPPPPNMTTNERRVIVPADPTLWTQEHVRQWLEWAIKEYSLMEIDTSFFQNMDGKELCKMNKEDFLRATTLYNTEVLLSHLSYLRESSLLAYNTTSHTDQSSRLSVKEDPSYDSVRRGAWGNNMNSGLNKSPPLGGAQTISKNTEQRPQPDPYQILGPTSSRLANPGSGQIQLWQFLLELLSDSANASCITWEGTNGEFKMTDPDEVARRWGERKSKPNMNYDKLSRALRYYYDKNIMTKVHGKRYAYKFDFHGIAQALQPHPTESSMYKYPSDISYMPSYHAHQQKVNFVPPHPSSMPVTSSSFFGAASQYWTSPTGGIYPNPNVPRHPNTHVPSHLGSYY
In short: (§1)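 The binding signal reported is, for every hexamer, its read frequency for a factor over its read frequency for the tag-only sample. Reads came from pools of yeast-expressed, GST-fused human transcription factors on glutathione beads, barcoded with DNA and mixed with that sample, which were incubated with 200 nmole of a random double-stranded 16-mer DNA library in Tris/NaCl/DTT/glycerol buffer at room temperature for 30 min. After washing, the pools were crosslinked with 0.1% formaldehyde, proximity-ligated with BsaI/T4 ligase for 1 h at 37 °C, PCR-amplified and sequenced on an Illumina NextSeq500.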

ELK1 = biological target: T2, ELK1 (Homo sapiens, UniProt P19419 1-428); settings: protein: recombinant; tags: N-terminal GST; dsDNA, one strand shown
T2 sequence: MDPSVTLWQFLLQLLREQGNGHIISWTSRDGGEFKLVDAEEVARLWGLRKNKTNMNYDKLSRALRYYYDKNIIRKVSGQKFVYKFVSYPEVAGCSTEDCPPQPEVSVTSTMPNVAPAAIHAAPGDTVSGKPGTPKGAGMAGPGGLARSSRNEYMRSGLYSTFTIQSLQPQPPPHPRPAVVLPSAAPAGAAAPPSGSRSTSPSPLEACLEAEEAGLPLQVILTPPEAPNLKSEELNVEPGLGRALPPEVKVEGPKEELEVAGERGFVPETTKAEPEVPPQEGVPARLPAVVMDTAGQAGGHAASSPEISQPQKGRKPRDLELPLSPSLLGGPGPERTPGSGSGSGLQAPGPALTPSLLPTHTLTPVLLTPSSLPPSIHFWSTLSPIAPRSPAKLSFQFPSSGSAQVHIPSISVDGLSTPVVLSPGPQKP
In short: as §1

GABPA = biological target: T3, GABPA (Homo sapiens, UniProt Q06546 1-454); settings: protein: recombinant; tags: N-terminal GST; dsDNA, one strand shown
T3 sequence: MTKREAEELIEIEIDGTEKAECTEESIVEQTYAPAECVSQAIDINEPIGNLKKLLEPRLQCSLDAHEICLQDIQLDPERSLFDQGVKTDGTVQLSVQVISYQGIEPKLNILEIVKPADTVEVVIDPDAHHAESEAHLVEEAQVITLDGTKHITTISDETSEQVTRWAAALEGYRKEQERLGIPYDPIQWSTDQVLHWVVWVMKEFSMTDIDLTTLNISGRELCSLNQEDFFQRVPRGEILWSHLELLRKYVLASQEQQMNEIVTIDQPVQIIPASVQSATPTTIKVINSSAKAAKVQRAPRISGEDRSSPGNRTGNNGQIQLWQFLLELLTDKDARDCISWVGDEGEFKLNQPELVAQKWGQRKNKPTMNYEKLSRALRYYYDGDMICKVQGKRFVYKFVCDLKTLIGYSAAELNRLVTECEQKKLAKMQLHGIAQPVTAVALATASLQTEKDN
In short: as §1

ERG = biological target: T4, ERG (Homo sapiens, UniProt P11308 1-479); settings: protein: recombinant; tags: N-terminal GST; dsDNA, one strand shown
T4 sequence: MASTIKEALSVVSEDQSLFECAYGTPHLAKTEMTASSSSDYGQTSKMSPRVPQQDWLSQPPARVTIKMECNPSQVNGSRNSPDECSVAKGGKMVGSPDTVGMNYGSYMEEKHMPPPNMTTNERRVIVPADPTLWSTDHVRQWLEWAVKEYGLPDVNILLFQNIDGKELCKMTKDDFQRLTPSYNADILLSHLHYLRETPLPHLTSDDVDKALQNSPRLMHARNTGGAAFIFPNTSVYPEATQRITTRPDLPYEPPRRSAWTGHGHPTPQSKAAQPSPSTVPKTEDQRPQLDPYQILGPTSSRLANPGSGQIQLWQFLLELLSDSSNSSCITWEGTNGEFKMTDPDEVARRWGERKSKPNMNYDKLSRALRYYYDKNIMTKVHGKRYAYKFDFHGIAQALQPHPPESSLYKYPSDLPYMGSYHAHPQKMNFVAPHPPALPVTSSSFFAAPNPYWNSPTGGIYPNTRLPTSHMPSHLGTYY
In short: as §1

ELF1 = ELF1 (Homo sapiens, UniProt P32519 1-619); settings: protein: recombinant; tags: N-terminal GST; dsDNA, one strand shown
In short: as §1

EHF = biological target: T5, EHF (Homo sapiens, UniProt Q9NZC4 1-300); settings: protein: recombinant; tags: N-terminal GST; dsDNA, one strand shown
T5 sequence: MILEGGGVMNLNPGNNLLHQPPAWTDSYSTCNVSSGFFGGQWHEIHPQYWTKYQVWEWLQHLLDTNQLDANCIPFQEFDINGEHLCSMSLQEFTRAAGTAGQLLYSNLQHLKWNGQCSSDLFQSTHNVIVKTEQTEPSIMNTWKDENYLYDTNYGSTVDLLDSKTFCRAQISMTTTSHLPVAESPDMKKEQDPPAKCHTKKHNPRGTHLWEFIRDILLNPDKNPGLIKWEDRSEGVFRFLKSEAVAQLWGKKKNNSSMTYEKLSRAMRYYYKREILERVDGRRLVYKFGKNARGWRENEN
In short: as §1

SPI1 = SPI1 (Homo sapiens, UniProt P17947 1-270); settings: protein: recombinant; tags: N-terminal GST; dsDNA, one strand shown
In short: as §1

SPIB = SPIB (Homo sapiens, UniProt Q01892 1-262); settings: protein: recombinant; tags: N-terminal GST; dsDNA, one strand shown
In short: as §1

ELK3 = biological target: T6, ELK3 (Homo sapiens, UniProt P41970 1-407); settings: protein: recombinant; tags: N-terminal GST; dsDNA, one strand shown
T6 sequence: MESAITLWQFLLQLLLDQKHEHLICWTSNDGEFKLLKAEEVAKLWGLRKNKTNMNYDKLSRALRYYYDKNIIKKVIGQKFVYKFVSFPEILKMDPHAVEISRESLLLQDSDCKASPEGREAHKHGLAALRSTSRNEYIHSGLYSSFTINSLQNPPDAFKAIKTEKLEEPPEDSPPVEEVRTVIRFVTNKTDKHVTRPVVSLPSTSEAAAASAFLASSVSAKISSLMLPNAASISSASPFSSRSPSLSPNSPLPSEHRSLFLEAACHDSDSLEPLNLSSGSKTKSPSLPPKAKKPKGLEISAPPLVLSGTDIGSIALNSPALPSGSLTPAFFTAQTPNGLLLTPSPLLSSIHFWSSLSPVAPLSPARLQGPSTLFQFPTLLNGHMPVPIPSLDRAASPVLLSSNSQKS
In short: as §1

FEV = biological target: T7, FEV (Homo sapiens, UniProt Q99581 1-238); settings: protein: recombinant; tags: N-terminal GST; dsDNA, one strand shown
T7 sequence: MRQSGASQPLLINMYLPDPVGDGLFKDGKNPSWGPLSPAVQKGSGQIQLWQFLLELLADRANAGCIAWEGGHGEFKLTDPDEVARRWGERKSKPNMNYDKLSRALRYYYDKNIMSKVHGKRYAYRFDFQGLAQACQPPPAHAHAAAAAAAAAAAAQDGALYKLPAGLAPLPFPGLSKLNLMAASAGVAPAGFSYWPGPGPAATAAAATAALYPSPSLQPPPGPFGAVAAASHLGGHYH
In short: as §1

ETV5 = ETV5 (Homo sapiens, UniProt P41161 1-510); settings: protein: recombinant; tags: N-terminal GST; dsDNA, one strand shown
In short: as §1

HSF1 = HSF1 (Homo sapiens, UniProt Q00613 1-529); settings: protein: recombinant; tags: N-terminal GST; chain copies: 3; dsDNA, one strand shown
In short: as §1

SPIC = biological target: T8, SPIC (Homo sapiens, UniProt Q8N5J4 1-248); settings: protein: recombinant; tags: N-terminal GST; dsDNA, one strand shown
T8 sequence: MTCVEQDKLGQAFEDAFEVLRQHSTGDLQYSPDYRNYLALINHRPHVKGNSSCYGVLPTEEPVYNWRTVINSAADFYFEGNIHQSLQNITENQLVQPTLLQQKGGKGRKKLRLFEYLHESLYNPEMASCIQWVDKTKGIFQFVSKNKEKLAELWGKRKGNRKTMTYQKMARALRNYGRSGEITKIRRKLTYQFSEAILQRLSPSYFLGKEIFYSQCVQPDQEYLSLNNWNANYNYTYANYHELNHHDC
In short: as §1

ELF4 = ELF4 (Homo sapiens, UniProt Q99607 1-663); settings: protein: recombinant; tags: N-terminal GST; dsDNA, one strand shown
In short: as §1

ELK4 = biological target: T9, ELK4 (Homo sapiens, UniProt P28324-2 1-405); settings: protein: recombinant; tags: N-terminal GST; dsDNA, one strand shown
T9 sequence: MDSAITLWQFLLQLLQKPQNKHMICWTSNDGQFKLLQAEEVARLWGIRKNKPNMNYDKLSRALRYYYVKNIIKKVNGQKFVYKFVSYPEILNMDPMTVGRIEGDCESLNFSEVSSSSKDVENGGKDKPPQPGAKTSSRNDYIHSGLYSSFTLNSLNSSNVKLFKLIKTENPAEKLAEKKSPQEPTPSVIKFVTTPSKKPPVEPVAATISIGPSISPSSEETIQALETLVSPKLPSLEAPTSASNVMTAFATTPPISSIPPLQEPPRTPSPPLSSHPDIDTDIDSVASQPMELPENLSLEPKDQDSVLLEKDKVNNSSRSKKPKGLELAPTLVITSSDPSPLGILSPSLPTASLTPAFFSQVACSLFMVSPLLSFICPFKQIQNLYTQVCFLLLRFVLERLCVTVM
In short: as §1

ETV2 = biological target: T10, ETV2 (Homo sapiens, UniProt O00321 1-342); settings: protein: recombinant; tags: N-terminal GST; dsDNA, one strand shown
T10 sequence: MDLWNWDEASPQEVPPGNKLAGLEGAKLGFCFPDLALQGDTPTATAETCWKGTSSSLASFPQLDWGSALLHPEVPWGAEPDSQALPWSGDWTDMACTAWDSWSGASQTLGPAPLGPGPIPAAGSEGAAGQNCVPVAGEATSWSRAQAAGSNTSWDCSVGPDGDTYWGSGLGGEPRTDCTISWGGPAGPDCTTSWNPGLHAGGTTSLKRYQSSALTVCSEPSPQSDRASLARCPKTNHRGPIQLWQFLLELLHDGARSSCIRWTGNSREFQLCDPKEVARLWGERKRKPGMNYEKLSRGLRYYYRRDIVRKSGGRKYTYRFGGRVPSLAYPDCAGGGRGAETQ
In short: as §1

ELF3 = biological target: T11, ELF3 (Homo sapiens, UniProt P78545 1-371); settings: protein: recombinant; tags: N-terminal GST; dsDNA, one strand shown
T11 sequence: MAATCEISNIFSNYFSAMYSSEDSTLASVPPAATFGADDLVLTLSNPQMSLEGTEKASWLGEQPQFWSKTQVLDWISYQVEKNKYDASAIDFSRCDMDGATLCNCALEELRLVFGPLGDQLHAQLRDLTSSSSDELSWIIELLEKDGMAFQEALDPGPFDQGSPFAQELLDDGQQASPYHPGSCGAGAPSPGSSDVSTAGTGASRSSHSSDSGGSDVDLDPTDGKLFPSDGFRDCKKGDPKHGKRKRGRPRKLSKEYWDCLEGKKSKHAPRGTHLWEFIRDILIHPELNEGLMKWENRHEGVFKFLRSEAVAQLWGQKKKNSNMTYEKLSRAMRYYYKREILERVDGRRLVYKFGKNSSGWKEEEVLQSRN
In short: as §1

CRX = CRX (Homo sapiens, UniProt O43186 1-299); settings: protein: recombinant; tags: N-terminal GST; dsDNA, one strand shown
In short: as §1

ETV1 = ETV1 (Homo sapiens, UniProt P50549 1-477); settings: protein: recombinant; tags: N-terminal GST; dsDNA, one strand shown
In short: as §1

Sequence of ELF1 (P32519 whole entry): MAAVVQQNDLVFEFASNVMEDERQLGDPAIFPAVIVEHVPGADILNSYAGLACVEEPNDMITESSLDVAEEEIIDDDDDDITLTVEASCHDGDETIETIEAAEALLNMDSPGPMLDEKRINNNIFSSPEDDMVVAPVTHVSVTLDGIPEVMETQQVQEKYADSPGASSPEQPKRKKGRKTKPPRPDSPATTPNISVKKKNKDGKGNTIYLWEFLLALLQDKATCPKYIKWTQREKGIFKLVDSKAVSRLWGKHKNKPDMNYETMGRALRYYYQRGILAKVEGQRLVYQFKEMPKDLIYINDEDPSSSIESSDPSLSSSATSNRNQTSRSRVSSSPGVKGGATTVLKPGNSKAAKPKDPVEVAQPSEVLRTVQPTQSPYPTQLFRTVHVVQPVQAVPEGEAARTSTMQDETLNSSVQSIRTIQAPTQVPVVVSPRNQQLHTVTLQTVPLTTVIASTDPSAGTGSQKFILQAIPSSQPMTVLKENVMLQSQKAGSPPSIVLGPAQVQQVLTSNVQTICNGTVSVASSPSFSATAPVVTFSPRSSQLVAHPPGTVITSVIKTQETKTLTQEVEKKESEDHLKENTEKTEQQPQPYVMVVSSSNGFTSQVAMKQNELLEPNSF
Sequence of HSF1 (Q00613 whole entry): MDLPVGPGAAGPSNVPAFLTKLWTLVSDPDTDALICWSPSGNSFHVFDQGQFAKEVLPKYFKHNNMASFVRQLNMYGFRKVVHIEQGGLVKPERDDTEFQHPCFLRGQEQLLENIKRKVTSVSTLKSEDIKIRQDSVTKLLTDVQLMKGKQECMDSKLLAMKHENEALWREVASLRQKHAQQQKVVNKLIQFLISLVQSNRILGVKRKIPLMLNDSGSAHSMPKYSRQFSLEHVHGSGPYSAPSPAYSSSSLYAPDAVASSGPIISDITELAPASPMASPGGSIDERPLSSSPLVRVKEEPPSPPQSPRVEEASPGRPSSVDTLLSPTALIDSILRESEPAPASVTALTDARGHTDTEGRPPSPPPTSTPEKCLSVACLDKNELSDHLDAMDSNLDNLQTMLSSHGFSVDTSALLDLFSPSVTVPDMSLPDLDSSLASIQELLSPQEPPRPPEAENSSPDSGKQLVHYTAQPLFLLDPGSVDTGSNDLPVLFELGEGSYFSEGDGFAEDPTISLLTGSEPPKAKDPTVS
Sequence of SPIB (Q01892 whole entry): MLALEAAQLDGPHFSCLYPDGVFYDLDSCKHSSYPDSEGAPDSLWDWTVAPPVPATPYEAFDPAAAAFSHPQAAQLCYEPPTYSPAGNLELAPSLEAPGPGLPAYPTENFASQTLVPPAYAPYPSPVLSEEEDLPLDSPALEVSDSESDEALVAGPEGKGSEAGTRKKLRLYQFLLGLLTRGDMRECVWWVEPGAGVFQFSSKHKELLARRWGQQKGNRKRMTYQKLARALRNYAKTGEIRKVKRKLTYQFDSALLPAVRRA
Sequence of ETV1 (P50549 whole entry): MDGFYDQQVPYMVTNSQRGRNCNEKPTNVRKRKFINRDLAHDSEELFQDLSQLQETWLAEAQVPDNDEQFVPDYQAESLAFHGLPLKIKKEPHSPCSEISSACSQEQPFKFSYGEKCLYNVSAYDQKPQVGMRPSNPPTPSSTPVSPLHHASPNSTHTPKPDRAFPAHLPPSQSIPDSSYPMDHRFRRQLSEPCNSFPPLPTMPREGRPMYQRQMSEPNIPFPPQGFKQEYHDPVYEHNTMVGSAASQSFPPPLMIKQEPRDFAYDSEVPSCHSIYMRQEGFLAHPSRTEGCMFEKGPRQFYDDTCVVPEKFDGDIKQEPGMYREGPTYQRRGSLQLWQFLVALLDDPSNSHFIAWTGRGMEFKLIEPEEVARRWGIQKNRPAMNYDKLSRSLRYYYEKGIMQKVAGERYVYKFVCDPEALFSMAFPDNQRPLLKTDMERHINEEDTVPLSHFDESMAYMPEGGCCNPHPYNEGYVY
Sequence of ELF4 (Q99607 whole entry): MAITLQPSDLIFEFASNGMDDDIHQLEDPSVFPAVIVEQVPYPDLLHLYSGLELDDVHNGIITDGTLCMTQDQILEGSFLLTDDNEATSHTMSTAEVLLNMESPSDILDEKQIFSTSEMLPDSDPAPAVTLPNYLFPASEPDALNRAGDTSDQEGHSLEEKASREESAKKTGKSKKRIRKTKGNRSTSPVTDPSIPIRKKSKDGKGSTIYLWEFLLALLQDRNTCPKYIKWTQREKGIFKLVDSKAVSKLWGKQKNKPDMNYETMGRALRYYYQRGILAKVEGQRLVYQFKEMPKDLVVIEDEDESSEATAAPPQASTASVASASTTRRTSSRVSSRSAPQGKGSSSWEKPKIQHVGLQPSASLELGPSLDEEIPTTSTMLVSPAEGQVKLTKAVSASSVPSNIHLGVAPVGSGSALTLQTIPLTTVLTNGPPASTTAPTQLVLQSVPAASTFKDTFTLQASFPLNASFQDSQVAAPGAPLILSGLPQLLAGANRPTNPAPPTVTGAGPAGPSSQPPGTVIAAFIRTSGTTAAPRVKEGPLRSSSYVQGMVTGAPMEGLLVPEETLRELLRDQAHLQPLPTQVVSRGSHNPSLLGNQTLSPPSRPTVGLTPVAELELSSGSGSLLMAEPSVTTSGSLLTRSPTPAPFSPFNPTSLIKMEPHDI
Sequence of ETV5 (P41161 whole entry): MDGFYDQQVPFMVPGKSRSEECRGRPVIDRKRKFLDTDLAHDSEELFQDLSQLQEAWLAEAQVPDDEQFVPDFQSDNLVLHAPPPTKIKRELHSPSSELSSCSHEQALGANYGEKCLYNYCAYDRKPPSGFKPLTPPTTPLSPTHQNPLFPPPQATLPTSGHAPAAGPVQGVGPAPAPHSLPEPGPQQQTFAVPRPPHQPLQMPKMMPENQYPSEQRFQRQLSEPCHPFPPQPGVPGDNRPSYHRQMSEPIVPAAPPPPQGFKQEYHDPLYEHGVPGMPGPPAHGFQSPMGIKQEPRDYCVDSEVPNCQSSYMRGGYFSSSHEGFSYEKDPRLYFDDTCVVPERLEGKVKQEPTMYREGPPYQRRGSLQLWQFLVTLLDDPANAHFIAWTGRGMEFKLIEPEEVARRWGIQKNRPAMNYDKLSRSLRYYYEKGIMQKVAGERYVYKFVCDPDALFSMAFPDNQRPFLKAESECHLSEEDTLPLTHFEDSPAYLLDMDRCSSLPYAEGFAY
Sequence of CRX (O43186 whole entry): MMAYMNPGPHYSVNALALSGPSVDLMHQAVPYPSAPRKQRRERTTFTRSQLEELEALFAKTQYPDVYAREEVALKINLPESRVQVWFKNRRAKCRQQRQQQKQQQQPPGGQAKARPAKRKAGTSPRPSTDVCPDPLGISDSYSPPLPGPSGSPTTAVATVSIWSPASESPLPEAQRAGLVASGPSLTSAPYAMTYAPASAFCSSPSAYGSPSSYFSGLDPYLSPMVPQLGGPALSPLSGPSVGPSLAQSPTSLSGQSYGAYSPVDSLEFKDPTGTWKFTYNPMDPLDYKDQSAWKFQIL

With CTTGCT the binding signal (FLI1) was 1.51 fold enrichment (6-mer frequency, TF over GST control), the binding signal (ELK1) was 1.35 fold enrichment (6-mer frequency, TF over GST control) and the binding signal (GABPA) was 1.38 fold enrichment (6-mer frequency, TF over GST control). The binding signal (ERG) was 1.21 fold enrichment (6-mer frequency, TF over GST control), the binding signal (ELF1) was 1.33 fold enrichment (6-mer frequency, TF over GST control) and the binding signal (EHF) was 1.25 fold enrichment (6-mer frequency, TF over GST control). The binding signal (SPI1) was 1.44 fold enrichment (6-mer frequency, TF over GST control), the binding signal (SPIB) was 1.34 fold enrichment (6-mer frequency, TF over GST control) and the binding signal (ELK3) was 1.25 fold enrichment (6-mer frequency, TF over GST control). For the same sequence, the binding signal (FEV) was 1.25 fold enrichment (6-mer frequency, TF over GST control), the binding signal (ETV5) was 1.39 fold enrichment (6-mer frequency, TF over GST control) and the binding signal (HSF1) was 1.24 fold enrichment (6-mer frequency, TF over GST control). The binding signal (SPIC) was 1.52 fold enrichment (6-mer frequency, TF over GST control), the binding signal (ELF4) was 1.35 fold enrichment (6-mer frequency, TF over GST control) and the binding signal (ELK4) was 1.34 fold enrichment (6-mer frequency, TF over GST control). For the same sequence, the binding signal (ETV2) was 1.58 fold enrichment (6-mer frequency, TF over GST control), the binding signal (ELF3) was 1.52 fold enrichment (6-mer frequency, TF over GST control) and the binding signal (CRX) was 1.18 fold enrichment (6-mer frequency, TF over GST control). The binding signal (ETV1) was 1.36 fold enrichment (6-mer frequency, TF over GST control).
